Holding throughout (assay): DAPPL (digital affinity profiling via proximity ligation, sequencing); 10 mM Tris-HCl pH 7.5, 50 mM NaCl, 1 mM DTT, 4% glycerol, room temperature, 30 min; GST-TFs on glutathione beads, 16-mer random dsDNA library, 0.1% formaldehyde crosslink after washing; high values mean tight binding
The target in assay [1] is T1, FLI1 (Homo sapiens, UniProt Q01543 1-452).
T1 sequence: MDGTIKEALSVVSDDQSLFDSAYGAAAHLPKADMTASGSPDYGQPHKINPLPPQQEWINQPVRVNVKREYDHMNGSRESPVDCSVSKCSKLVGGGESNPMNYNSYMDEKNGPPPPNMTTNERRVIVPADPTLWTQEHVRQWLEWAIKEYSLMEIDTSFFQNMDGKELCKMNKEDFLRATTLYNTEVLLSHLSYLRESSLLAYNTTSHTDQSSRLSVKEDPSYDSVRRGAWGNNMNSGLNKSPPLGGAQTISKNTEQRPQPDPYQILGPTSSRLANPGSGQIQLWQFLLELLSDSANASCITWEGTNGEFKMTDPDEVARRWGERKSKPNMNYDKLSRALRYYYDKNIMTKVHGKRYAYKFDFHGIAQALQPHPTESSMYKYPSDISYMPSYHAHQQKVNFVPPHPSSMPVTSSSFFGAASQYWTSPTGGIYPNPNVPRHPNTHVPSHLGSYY
The note with it: protein: recombinant; tags: N-terminal GST; dsDNA, one strand shown. Summed up: (§1)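 Pools were built from human transcription factors expressed in yeast as GST fusions, captured on glutathione beads and DNA-barcoded, along with a tag-only sample. Incubation with 200 nmole of a 16-mer random double-stranded DNA library lasted 30 min at room temperature in Tris/NaCl/DTT/glycerol buffer, and was followed by washing, 0.1% formaldehyde crosslinking, proximity ligation, PCR amplification and Illumina NextSeq500 sequencing. Binding signal is the quotient of each hexamer's read frequency for a factor and its frequency for the tag-only sample.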

The target of assay [2] is T2, ELK1 (Homo sapiens, UniProt P19419 1-428).
T2 sequence: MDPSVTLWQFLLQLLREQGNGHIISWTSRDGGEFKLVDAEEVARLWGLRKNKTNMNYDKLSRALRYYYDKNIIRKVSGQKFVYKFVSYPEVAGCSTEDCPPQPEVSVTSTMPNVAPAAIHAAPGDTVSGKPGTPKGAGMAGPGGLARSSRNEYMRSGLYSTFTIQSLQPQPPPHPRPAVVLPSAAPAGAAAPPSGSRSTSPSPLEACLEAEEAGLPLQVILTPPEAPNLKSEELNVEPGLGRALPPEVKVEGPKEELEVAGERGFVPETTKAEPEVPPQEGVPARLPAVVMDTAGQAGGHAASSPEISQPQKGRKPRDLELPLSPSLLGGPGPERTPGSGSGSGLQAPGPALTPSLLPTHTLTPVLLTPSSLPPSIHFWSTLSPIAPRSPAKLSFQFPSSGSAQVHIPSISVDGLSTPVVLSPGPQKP
The following applies: protein: recombinant; tags: N-terminal GST; dsDNA, one strand shown. Summed up: as §1

Assay [3] addresses T3, GABPA (Homo sapiens, UniProt Q06546 1-454).
T3 sequence: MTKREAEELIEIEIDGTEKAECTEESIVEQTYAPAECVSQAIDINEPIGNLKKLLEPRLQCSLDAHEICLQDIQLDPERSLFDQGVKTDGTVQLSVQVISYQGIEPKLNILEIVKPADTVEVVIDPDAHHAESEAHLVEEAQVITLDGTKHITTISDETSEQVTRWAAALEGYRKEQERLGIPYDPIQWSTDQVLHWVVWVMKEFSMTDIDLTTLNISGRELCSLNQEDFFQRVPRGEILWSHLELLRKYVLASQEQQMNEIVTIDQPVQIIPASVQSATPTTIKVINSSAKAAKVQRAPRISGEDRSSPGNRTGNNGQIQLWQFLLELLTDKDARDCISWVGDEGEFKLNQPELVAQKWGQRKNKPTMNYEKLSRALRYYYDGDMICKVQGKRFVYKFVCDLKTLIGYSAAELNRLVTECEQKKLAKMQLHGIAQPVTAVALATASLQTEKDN
The following applies: protein: recombinant; tags: N-terminal GST; dsDNA, one strand shown. Summed up:
as §1

The target of assay [4] is T4, ERG (Homo sapiens, UniProt P11308 1-479).
T4 sequence: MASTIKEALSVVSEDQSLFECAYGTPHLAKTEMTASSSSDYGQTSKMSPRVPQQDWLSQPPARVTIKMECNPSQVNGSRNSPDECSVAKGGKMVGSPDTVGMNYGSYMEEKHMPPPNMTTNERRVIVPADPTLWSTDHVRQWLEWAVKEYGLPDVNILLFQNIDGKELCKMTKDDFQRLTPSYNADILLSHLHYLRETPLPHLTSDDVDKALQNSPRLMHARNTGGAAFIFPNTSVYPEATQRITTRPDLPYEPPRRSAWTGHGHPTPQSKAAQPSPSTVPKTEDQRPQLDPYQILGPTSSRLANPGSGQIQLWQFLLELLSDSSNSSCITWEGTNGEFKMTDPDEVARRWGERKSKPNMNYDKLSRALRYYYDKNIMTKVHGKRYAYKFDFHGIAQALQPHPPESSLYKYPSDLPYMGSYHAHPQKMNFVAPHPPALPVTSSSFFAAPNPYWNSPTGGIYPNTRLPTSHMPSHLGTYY
The following applies: protein: recombinant; tags: N-terminal GST; dsDNA, one strand shown. In outline: as §1

In assay [5] the target is ELF1 (Homo sapiens, UniProt P32519 1-619). The following applies: protein: recombinant; tags: N-terminal GST; dsDNA, one strand shown. Summed up: as §1
Assay [6] deals with T5, EHF (Homo sapiens, UniProt Q9NZC4 1-300).
T5 sequence: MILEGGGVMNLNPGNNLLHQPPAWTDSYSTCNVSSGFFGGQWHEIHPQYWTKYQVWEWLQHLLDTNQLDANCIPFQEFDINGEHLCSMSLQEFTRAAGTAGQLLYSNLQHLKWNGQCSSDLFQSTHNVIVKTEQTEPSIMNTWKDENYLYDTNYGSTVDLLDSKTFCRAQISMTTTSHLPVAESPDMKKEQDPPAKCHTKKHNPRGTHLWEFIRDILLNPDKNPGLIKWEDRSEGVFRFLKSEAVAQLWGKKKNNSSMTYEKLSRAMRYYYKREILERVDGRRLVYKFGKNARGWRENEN
The following applies: protein: recombinant; tags: N-terminal GST; dsDNA, one strand shown. In outline: as §1

Assay [7] addresses SPI1 (Homo sapiens, UniProt P17947 1-270). The following applies: protein: recombinant; tags: N-terminal GST; dsDNA, one strand shown. Summed up:
as §1

The target in assay [8] is SPIB (Homo sapiens, UniProt Q01892 1-262). The following applies: protein: recombinant; tags: N-terminal GST; dsDNA, one strand shown. Summed up: as §1
Assay [9] deals with T6, ELK3 (Homo sapiens, UniProt P41970 1-407).
T6 sequence: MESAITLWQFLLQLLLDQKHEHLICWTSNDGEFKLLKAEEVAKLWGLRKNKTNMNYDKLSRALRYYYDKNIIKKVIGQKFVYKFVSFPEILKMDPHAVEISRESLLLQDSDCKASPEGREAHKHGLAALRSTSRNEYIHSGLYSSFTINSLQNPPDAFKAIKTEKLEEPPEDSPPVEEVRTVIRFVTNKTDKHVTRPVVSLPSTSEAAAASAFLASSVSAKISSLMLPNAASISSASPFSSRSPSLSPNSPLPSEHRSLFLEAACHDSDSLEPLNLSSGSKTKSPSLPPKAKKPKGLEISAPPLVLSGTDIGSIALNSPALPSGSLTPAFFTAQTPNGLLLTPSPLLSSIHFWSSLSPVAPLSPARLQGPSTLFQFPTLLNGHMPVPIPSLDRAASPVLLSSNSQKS
The note with it: protein: recombinant; tags: N-terminal GST; dsDNA, one strand shown. In outline: as §1

Assay [10] has as its target T7, FEV (Homo sapiens, UniProt Q99581 1-238).
T7 sequence: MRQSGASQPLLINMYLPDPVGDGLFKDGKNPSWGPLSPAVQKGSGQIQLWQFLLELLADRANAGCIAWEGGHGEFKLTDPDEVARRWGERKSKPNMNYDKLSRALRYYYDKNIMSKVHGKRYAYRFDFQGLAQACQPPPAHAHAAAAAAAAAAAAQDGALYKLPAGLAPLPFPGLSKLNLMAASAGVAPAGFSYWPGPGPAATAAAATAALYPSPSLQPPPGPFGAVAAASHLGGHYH
The following applies: protein: recombinant; tags: N-terminal GST; dsDNA, one strand shown. Summed up:
as §1

The target in assay [11] is ETV5 (Homo sapiens, UniProt P41161 1-510). The note with it: protein: recombinant; tags: N-terminal GST; dsDNA, one strand shown. In outline:
as §1

The target of assay [12] is HSF1 (Homo sapiens, UniProt Q00613 1-529). The following applies: protein: recombinant; tags: N-terminal GST; chain copies: 3; dsDNA, one strand shown. In outline:
as §1

Assay [13] has as its target T8, SPIC (Homo sapiens, UniProt Q8N5J4 1-248).
T8 sequence: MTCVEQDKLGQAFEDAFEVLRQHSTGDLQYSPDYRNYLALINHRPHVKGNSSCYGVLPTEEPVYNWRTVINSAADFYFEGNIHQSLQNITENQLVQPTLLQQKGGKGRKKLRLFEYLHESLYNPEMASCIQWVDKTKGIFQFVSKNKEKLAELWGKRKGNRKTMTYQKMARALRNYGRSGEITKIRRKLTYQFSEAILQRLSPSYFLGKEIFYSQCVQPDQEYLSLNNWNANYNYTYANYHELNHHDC
The following applies: protein: recombinant; tags: N-terminal GST; dsDNA, one strand shown. In outline:
as §1

Assay [14] deals with ELF4 (Homo sapiens, UniProt Q99607 1-663). The following applies: protein: recombinant; tags: N-terminal GST; dsDNA, one strand shown. Summed up: as §1
Assay [15] has as its target T9, ELK4 (Homo sapiens, UniProt P28324-2 1-405).
T9 sequence: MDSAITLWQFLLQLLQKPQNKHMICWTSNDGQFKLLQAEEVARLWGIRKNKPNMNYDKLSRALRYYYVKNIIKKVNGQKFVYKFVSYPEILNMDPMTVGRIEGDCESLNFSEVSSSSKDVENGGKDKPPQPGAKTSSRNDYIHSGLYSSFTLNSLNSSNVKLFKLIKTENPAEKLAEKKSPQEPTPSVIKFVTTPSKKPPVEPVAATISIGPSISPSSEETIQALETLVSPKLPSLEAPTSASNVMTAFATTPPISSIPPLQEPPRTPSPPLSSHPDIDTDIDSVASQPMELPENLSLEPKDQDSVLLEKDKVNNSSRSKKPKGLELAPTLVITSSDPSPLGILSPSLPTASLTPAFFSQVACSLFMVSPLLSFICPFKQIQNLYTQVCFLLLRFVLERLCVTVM
The note with it: protein: recombinant; tags: N-terminal GST; dsDNA, one strand shown. Summed up:
as §1

Assay [16] deals with T10, ETV2 (Homo sapiens, UniProt O00321 1-342).
T10 sequence: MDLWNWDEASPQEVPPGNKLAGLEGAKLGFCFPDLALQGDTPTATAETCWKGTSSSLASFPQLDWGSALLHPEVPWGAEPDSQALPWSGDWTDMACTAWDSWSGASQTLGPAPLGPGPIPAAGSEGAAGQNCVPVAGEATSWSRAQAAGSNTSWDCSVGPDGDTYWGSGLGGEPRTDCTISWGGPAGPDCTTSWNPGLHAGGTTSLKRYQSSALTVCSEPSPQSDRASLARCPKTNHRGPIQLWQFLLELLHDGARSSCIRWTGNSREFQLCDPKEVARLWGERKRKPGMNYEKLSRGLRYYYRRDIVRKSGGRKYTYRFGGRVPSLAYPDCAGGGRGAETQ
The note with it: protein: recombinant; tags: N-terminal GST; dsDNA, one strand shown. In outline: as §1

Assay [17] concerns the target T11, ELF3 (Homo sapiens, UniProt P78545 1-371).
T11 sequence: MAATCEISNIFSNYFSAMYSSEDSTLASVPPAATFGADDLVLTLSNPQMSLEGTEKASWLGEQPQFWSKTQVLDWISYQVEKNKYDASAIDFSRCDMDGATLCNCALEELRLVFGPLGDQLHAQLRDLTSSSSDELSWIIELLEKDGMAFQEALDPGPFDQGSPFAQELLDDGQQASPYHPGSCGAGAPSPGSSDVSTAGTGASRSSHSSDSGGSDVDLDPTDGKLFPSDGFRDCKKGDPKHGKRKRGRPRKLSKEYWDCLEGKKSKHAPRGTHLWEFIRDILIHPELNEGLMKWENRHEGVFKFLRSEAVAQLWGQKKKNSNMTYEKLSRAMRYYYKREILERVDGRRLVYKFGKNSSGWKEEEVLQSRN
The note with it: protein: recombinant; tags: N-terminal GST; dsDNA, one strand shown. Summed up: as §1

Assay [18] deals with ETV1 (Homo sapiens, UniProt P50549 1-477). The note with it: protein: recombinant; tags: N-terminal GST; dsDNA, one strand shown. In outline:
as §1

ELF1, sequence (P32519 whole entry): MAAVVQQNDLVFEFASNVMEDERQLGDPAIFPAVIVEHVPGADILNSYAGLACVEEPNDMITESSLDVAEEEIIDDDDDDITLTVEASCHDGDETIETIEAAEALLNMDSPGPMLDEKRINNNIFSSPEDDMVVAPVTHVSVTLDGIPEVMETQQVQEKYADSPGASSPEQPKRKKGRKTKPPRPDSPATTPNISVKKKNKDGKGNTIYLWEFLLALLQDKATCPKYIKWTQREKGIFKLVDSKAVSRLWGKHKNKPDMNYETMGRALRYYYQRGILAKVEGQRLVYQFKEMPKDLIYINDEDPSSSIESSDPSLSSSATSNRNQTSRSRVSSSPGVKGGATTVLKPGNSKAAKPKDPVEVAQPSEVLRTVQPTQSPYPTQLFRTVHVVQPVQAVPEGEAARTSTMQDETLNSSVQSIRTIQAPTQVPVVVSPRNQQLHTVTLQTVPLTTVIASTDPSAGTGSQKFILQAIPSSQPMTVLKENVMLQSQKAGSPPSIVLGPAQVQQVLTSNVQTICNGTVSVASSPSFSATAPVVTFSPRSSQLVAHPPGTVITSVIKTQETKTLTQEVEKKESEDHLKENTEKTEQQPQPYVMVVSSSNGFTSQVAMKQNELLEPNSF
ETV5, sequence (P41161 whole entry): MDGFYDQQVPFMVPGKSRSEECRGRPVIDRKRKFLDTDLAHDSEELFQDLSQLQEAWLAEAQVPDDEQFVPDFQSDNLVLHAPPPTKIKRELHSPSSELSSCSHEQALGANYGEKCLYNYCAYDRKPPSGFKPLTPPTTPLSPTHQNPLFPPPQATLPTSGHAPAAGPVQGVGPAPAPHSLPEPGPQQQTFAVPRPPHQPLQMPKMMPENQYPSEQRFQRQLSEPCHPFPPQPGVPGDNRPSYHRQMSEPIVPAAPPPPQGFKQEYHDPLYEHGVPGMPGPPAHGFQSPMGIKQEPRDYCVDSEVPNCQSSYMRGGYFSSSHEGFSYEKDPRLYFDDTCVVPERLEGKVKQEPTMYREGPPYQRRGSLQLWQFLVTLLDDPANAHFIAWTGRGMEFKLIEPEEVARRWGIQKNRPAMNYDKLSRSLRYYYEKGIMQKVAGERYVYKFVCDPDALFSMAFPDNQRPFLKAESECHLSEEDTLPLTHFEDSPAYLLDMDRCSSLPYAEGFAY
HSF1, sequence (Q00613 whole entry): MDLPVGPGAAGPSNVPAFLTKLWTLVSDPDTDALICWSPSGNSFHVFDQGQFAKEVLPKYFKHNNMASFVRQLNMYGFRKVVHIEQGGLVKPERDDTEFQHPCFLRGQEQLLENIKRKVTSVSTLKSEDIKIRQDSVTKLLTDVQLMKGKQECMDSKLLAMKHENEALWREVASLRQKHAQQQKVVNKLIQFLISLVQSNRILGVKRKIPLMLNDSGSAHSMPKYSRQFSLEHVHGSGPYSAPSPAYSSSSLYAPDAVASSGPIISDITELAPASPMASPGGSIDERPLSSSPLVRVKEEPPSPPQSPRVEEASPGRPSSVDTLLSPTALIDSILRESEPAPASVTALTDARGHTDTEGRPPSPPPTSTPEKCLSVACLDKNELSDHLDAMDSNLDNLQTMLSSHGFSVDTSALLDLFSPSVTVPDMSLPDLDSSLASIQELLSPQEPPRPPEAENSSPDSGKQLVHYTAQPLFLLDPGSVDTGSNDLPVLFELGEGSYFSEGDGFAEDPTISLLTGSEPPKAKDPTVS
ELF4, sequence (Q99607 whole entry): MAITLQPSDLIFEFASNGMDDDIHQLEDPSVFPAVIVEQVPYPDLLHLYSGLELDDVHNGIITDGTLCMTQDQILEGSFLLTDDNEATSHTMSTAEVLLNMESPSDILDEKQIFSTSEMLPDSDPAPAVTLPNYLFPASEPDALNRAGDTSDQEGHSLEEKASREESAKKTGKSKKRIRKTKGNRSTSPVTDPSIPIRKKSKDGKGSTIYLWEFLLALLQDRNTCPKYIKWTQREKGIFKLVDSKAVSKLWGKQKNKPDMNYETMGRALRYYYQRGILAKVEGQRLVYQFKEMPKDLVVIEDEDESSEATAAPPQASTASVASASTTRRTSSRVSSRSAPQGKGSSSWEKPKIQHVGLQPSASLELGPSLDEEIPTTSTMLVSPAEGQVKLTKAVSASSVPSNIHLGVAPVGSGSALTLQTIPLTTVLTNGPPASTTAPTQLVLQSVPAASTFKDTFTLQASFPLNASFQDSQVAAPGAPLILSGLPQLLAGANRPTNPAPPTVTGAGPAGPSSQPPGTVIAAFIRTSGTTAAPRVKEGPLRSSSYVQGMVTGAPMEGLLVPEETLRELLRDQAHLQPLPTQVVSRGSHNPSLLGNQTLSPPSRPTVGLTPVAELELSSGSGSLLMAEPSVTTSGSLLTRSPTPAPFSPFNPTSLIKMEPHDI
SPIB, sequence (Q01892 whole entry): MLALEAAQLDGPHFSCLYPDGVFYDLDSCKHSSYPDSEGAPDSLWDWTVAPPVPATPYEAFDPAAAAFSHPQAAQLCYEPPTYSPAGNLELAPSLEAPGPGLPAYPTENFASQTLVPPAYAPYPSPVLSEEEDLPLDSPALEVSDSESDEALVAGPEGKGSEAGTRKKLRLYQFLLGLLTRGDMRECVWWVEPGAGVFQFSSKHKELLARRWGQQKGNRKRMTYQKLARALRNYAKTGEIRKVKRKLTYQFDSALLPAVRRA
ETV1, sequence (P50549 whole entry): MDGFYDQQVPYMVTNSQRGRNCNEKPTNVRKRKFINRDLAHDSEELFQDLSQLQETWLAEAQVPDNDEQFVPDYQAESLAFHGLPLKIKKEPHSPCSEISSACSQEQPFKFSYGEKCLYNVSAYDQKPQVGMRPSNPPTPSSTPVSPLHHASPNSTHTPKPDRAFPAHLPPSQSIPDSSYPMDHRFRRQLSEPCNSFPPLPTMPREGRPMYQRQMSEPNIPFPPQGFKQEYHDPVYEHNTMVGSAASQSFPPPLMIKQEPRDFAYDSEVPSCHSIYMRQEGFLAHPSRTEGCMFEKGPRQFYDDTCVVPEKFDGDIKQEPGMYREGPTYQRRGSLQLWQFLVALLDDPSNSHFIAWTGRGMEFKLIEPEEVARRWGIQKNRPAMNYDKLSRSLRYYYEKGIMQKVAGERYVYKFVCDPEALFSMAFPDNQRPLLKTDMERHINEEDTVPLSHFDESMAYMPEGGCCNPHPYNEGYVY

As for GGCACT, the binding signal is 1.24 fold enrichment (6-mer frequency, TF over GST control) in [1]; 1.21 fold enrichment (6-mer frequency, TF over GST control) in assay [2]; 1.28 fold enrichment (6-mer frequency, TF over GST control) in assay [3]; 1.22 fold enrichment (6-mer frequency, TF over GST control) in assay [4]; 1.22 fold enrichment (6-mer frequency, TF over GST control) in assay [5]; 1.33 fold enrichment (6-mer frequency, TF over GST control) in assay [6]. Moreover, the binding signal was 1.35 fold enrichment (6-mer frequency, TF over GST control) in [7]; 1.35 fold enrichment (6-mer frequency, TF over GST control) in assay [8]; 1.27 fold enrichment (6-mer frequency, TF over GST control) in assay [9]; 1.46 fold enrichment (6-mer frequency, TF over GST control) in assay [10]; 1.32 fold enrichment (6-mer frequency, TF over GST control) in assay [11]; 1.03 fold enrichment (6-mer frequency, TF over GST control) in assay [12]. For the same sequence, the binding signal is 1.24 fold enrichment (6-mer frequency, TF over GST control) in [13]; 1.26 fold enrichment (6-mer frequency, TF over GST control) in assay [14]; 1.28 fold enrichment (6-mer frequency, TF over GST control) in assay [15]; 1.19 fold enrichment (6-mer frequency, TF over GST control) in assay [16]; 1.29 fold enrichment (6-mer frequency, TF over GST control) in assay [17]; 1.38 fold enrichment (6-mer frequency, TF over GST control) in assay [18].

Source of the values: publication PMC7862700, “An all-to-all approach to the identification of sequence-specific readers for epigenetic DNA modifications on cytosine”.
